Where “and” joins values, the source holds several entries; their conditions need not be identical. Equal entries are not always repeated. The panel holds about 83,000 compounds, 20% with a hit somewhere; the sample as a whole holds those more often.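 Method: cells in 96-well plates; compound added at one concentration; 48 h incubation; percent growth measured; values under 10 scored active.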 Values without a mark were called inactive. Calls of active or inactive are those of the source.
System: MDA-MB-468 breast
Assay: NCI-60 one-dose screen, 48 h (100 = growth as untreated, 0 = no growth, -100 = all killed)
Conditions: 10 µM unless noted

SMILES | growth
COc1ccccc1-c1c(-c2ccc(Cl)cc2)c2cc3c(cc2[nH]c1=O)OCCO3 | 62.7%
Cn1cnc([N+](=O)[O-])c1S(=O)(=O)Oc1ccc(Cl)cc1 | 29.8%
C#CCOc1cccc(Nc2ncnc3ccc(NC(=O)CCl)cc23)c1 | -54% (active)
O=CN(SSN(C=O)C1CCCCC1)C1CCCCC1 | 108%
CNC(=O)c1cc(Oc2ccc3nc(NC(=O)c4ccc(N5CCOCC5)c(C(F)(F)F)c4)sc3c2)ccn1 | 80.5%
Clc1ccc(N2N=C(c3cccc(Nc4ccncc4)c3)CC2c2ccc(Br)cc2)cc1 (stereo not given) | -27.1% (active)
N#CC(C#N)N=Nc1ccc(Cl)cc1Cl | 58.8%
Cc1nn(-c2ccc(Cl)cc2)c2ncnc(N/N=C/c3cccc([N+](=O)[O-])c3)c12 | 117%
S=c1[nH]c2cc(Cl)ccc2o1 | 99%
COc1ccc2nc3cc(Cl)ccc3c(Nc3ccc(N(C)C)cc3)c2c1 | 73.7%
C[C@H](NC(=O)c1snnc1C1CC1)c1c(F)cccc1Cl | 99.4%
O=C(Nc1ccncc1)C(=O)c1cn(S(=O)(=O)c2ccc(Cl)cc2)c2ccccc12 | 19.7%
C=CCn1c(SCC(=O)Nc2ccc(C(=O)/C=C/c3cc(OC)c(OC)c(OC)c3)cc2)nnc1-c1cc(-c2ccc(OC)cc2)nc2ccccc12 | 103%
Cc1ccc(C(=NN=C(N)N)c2ccc(C)cc2)cc1 | -42.5% (active)
Nn1c(CN2CCN(c3cc4c(cc3F)c(=O)c(C(=O)O)cn4C3CC3)CC2)n[nH]c1=S | 99.2%
CC(C)OC1OC(OC(C)C)C(OC(C)C)OC1OC(C)C (stereo not given) | 101%
O=S(=O)(Nc1cccc2ccccc12)c1ccc(-c2cnc(C3CC3)o2)cc1 | 0.881% (active)
O=c1oc2ccc(-c3ccc(F)cc3F)cc2c(=O)n1-c1cccc(C(F)(F)F)c1 | -12.8% (active) and -5.33% (active)
O=C(Cn1c(-c2ccc([N+](=O)[O-])cc2)nc2ccccc21)NNC(=O)c1cccnc1 | -12.6% (active)
CC(C)(C)OC(=O)N1CCc2c(sc3ncnc(N/N=C/c4cccc(Br)c4)c23)C1 | 52.2%

SMILES | growth
COc1cc(-c2ccc(-c3ccc(C(=N)N)s3)s2)cc(OC)c1OC | 23.8%
COCc1c(-c2ccc(NC(=O)Nc3cc(C(F)(F)F)ccc3F)c(F)c2)c2c(N)ncnn2c1CN1CCOCC1 | -54.8% (active)
CCc1ccccc1-n1c(-c2ccc(Cl)cc2)cc(-c2ccc(OC)cc2)c(C#N)c1=O | 104%
C(=C(\C1=NCCN1)n1ccc2ccccc21)/c1ccccc1 | 96.5%
COc1ccc(C(=O)N2NC(=O)/C(=C/c3ccccc3F)N=C2c2ccccc2)cc1 | 105%
CCOc1ccc2nc(NC(=O)c3ccc(C(F)(F)F)cc3)sc2c1 | 111%
Clc1ccc(-c2csc(Nc3cccc(Nc4csc(-c5ccc(Cl)cc5)n4)c3)n2)cc1 | 77%
Cn1c(=O)c2[nH]c(SCC(=O)Nc3ccc(C(=O)/C=C/c4ccccc4Cl)cc3)nc2n(C)c1=O | 76.4%
CCCCCCNC(=O)Nc1ncnc2c1ncn2-c1ccccc1 | 105%
CC(=O)OC(C)C(=O)NCC(C)O (stereo not given) | 105%
C=C1CC[C@@H]2[C@](C)(COC(C)=O)[C@H](OC(C)=O)CC[C@@]2(C)[C@@H]1CC(Nc1ccc(S(=O)(=O)Nc2nc(C)cc(C)n2)cc1)C1=CCOC1=O (stereo not given in full) | 41%
COc1nc(N)nc(-n2c(-c3ccc(C)cc3)nc3ccccc32)c1NCc1ccc(C)cc1 | 98.6%
COc1ccc(C(=O)c2sc3nc(-c4cccs4)ccc3c2N)cc1OC | 8.13% (active)
CCCCCCCC1(C)NC(=O)NC1=O (stereo not given) | 115%
CN(C)/C(N)=N/N=C(\c1ccccc1)c1ccccn1 | 95.8%
CCCCCCCCCCCCCCCCCCOc1ccccc1CC(=O)NCC[N+]1(C)CCCCC1 | 7.37% (active)
CC(=O)Oc1c(Cl)c(Cl)c(Cl)c(Cl)c1Cl | 113%
CC(C)(C)c1ccc(C(=O)N/N=C/c2ccc(O)cc2O)cc1 | -32.5% (active)
Nc1nc(NC2CC2)cc(-c2cccc(Cl)c2Cl)n1 | 30.8%
CC(=O)Nc1nc(C)c(C(=O)N/N=C/c2cccs2)s1 | 98.8%
